Inconclusive results are not listed. Calls of active or inactive are those of the source. Unless noted, calls follow the shape of the dose curve; as a rule, active = well fitted curve in the direction sought with a large enough effect in the repeat runs; inconclusive = weak or mixed curves; inactive = no such curve, though single readings can be large; an effect the other way counts as inactive or inconclusive.
Columns and labels:
Aromatase (Homo sapiens) = Aromatase (Homo sapiens) (UniProt P11511); test: qHTS assay to identify aromatase inhibitors (AID 743083); also: nearly all actives have a fitted effect of over 55% in size; also: potency is read from the fitted curve at half-maximal effect
[1] = qHTS assay for small molecule agonists of the p53 signaling pathway - cell viability (AID 651633; calls by dose curve; also: nearly all actives have a fitted effect of over 30% in size; also: potency is read from the fitted curve at half-maximal effect)
Procedure, shortened: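 p53RE-bla cells, seeded at 4,000 per well and rested 5 h at 37 C/5% CO2, received compounds in DMSO for 16 h at 37 C. CellTiter-Glo was then added, and luminescence was read after 30 min at room temperature to gauge cytotoxicity.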

[2] = qHTS assay for small molecules that induce genotoxicity in human embryonic kidney cells expressing luciferase-tagged ATAD5 - cell viability (AID 651634; calls by dose curve; also: nearly all actives have a fitted effect of over 25% in size; also: potency is read from the fitted curve at half-maximal effect)
Procedure, shortened: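 After 15.5 hr incubation with compound at 37C, 5% CO2, HEK293T ATAD5-luciferase cells received CellTiter-Fluor reagent; fluorescence intensity was quantified following 30 min at 37C.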

[3] = qHTS assay to test for compound auto fluorescence at 590 nm (red) in HepG2 cells (AID 720674)
Procedure, shortened: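 Rose Bengal sodium served as the red fluorophore standard. HepG2 monolayers (overnight attachment, MEM with 10% FBS) were exposed to test compounds for 1 hr at 37 C and read at Ex 540/Em 590 nm.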

[4] = qHTS assay to test for compound auto fluorescence at 460 nm (blue) in HEK293 cells (AID 720678)
Procedure, shortened: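 HEK293 cells (2,000 per well, medium with 10% dialyzed FBS) attached for 4-5 hr at 37C, then received compound and stood overnight at 37C, 5% CO2. Blue fluorescence was read at Ex/Em 405/460 nm and expressed relative to triamterene.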

[5] = qHTS assay to test for compound auto fluorescence at 590 nm (red) in HEK293 cells (AID 720679)
Procedure, shortened: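 HEK293 cells (2,000/well, medium with 10% dialyzed FBS) attached for 4-5 hr at 37C, received 23 nL compound and were incubated overnight at 37C, 5% CO2. Red fluorescence was then read at 540/590nm Ex/Em, referenced to Rose Bengal sodium.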

[6] = qHTS assay to test for compound auto fluorescence at 460 nm (blue) in HEK293 cell free culture (AID 720681)
Procedure, shortened: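 Test compounds were pinned into cell-free culture medium (DMEM with 10% FBS) and fluorescence was read directly at Ex/Em 405/460 nm. Signals were expressed as fluorescence equivalents of triamterene, with DMSO vehicle as control.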

[7] = qHTS assay to test for compound auto fluorescence at 535 nm (green) in HEK293 cell free culture (AID 720682)
Procedure, shortened: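 Green-label autofluorescence (485 nm excitation, 535 nm emission) measured on compound added to cell-free culture medium (DMEM, 10% FBS). Output is expressed relative to fluorescein.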

[8] = qHTS assay to test for compound auto fluorescence at 590 nm (red) in HEK293 cell free culture (AID 720683)
Procedure, shortened: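 Tox21 10K library compounds were pinned into cell-free DMEM with 10% FBS and fluorescence was read at excitation 540 nm. Activity is expressed as Rose Bengal sodium equivalency.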

[9] = qHTS assay to test for compound auto fluorescence at 590 nm (red) in HepG2 cell free culture (AID 720684)
Procedure, shortened: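 Ex 540 / Em 590 nm read of compound in cell-free MEM (10% FBS). Rose Bengal sodium reference.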

[10] = qHTS assay to test for compound auto fluorescence at 460 nm (blue) in HepG2 cell free culture (AID 720685)
Procedure, shortened: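 Cell-free plates of MEM plus 10% FBS received 23 nL compound or DMSO vehicle; blue-channel (405/460 nm) intensity scored against triamterene as reference fluorophore.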

[11] = qHTS assay to test for compound auto fluorescence at 535 nm (green) in HepG2 cell free culture (AID 720686)
[12] = qHTS assay to test for compound auto fluorescence at 460 nm (blue) in HepG2 cells (AID 720687)
Procedure, shortened: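 Cells (2,000/well in MEM with 10% FBS) attached overnight at 37 C, then were exposed to compound or DMSO for 1 hr at 37 C, 5% CO2. Fluorescence read at Ex/Em 405/460 nm, expressed as triamterene-equivalent signal.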

[13] = qHTS assay to identify small molecule antagonists of the glucocorticoid receptor (GR) signaling pathway - cell viability counter screen (AID 720693); also: nearly all actives have a fitted effect of over 55% in size; also: potency is read from the fitted curve at half-maximal effect
[14] = qHTS assay to identify small molecule antagonists of the androgen receptor (AR) signaling pathway - cell viability counter screen (AID 743033; also: nearly all actives have a fitted effect of over 45% in size; also: potency is read from the fitted curve at half-maximal effect)
[15] = qHTS assay to identify small molecule antagonists of the androgen receptor (AR) signaling pathway using the MDA cell line - cell viability counter screen (AID 743041; also: nearly all actives have a fitted effect of over 45% in size; also: potency is read from the fitted curve at half-maximal effect)
Procedure, shortened: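 In this qHTS counter assay, fluorescence intensity after CellTiter-Fluor addition indicated viability of MDA-kb2 AR-luc cells given compounds and R1881 for 16 h at 37C.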

[16] = qHTS assay to identify small molecule antagonists of the estrogen receptor alpha (ER-alpha) signaling pathway - cell viability counter screen (AID 743074; calls by dose curve;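 also: HEK293 cells carrying ER-alpha-UAS-bla reporter stimulated with 17beta-estradiol; nearly all actives have a fitted effect of over 45% in size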; also: potency is read from the fitted curve at half-maximal effect)
[17] = qHTS assay to identify small molecule that activate the aryl hydrocarbon receptor (AhR) signaling pathway - cell viability counter screen (AID 743086); also: nearly all actives have a fitted effect of over 45% in size; also: potency is read from the fitted curve at half-maximal effect
Procedure, shortened: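 HepG2-AhR-luc (HG2L7.5c1) cells, 4000/well, were preincubated 5 h at 37C, exposed to compound in qHTS format for 24 hr at 37C, then given CellTiter-Fluor for 30 min; viability was read as fluorescence in the reporter wells.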

[18] = qHTS assay to identify small molecule phospholipidosis (PLD) inducers (AID 1259344; active = well fitted curve in the direction sought with a large enough effect; an effect the other way counts as inactive or inconclusive)
Procedure, shortened: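 After 4 h attachment on collagen I, HepG2 cells were dosed with compound alongside LipidTOX Red, kept 24 h at 37 C, fixed, and imaged for lamellar phospholipid pits.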

[19] = qHTS assay to identify aromatase inhibitors - cell viability counter screen (AID 743084);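 also: cells stimulated with testosterone during compound exposure; nearly all actives have a fitted effect of over 55% in size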; also: potency is read from the fitted curve at half-maximal effect
% is scaled to controls: 0 for no effect and ±100 for the full control effect.

Sequence of Aromatase (Homo sapiens) (P11511 whole entry, looked up): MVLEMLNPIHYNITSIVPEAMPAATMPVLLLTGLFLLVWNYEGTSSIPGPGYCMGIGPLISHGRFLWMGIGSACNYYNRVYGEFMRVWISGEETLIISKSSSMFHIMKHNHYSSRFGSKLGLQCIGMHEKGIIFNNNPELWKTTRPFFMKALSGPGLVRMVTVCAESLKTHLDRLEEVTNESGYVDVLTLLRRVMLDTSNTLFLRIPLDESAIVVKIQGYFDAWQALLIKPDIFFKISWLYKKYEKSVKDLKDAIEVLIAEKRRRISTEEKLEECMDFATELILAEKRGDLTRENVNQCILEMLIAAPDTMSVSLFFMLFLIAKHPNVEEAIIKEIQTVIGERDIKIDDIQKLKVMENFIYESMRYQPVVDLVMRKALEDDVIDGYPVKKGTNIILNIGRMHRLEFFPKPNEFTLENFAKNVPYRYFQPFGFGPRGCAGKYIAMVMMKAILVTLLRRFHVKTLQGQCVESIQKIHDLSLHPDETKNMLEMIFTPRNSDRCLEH

COc1ccc(C)cc1N
inactive: Potency (Aromatase (Homo sapiens))

COC(=O)[C@]12CCC(C)(C)C[C@H]1[C@H]1C(=O)C=C3[C@@]4(C)C=C(C#N)C(=O)C(C)(C)[C@@H]4CC[C@@]3(C)[C@]1(C)CC2
inactive: outcome [3] | Potency [4] | outcome [5] | Potency [6] | Potency [7] | outcome [8] | outcome [9] | Potency [10] | Potency [11] | Potency [12] | Potency [18]
active: Potency [1] 1.33 µM | Potency [2] 2.98 µM | Potency [13] 1.07 µM | Potency [14] 4.25 µM | Potency [15] 6.68 µM | Potency [16] 3.38 µM | Potency [17] 3.76 µM

CCOC(=O)C1(c2ccccc2)CCCN(C)CC1 (stereo not drawn)
inactive: Potency [1] | Potency [2] | outcome [3] | Potency [4] | outcome [5] | Potency [6] | Potency [7] | outcome [8] | outcome [9] | Potency [10] | Potency [11] | Potency [12] | Potency [13] | Potency [14] | Potency [15] | Potency [16] | Potency (Aromatase (Homo sapiens)) | Potency [19] | Potency [17] | Potency [18]

C[C@]12C[C@H]3S[C@H]3C[C@@H]1CC[C@@H]1[C@@H]2CC[C@]2(C)[C@@H](O)CC[C@@H]12
inactive: Potency [1] | Potency [2] | outcome [3] | Potency [4] | outcome [5] | Potency [6] | Potency [7] | outcome [8] | Potency [10] | Potency [11] | Potency [12] | Potency [13] | Potency [15] | Potency [16] | Potency (Aromatase (Homo sapiens)) | Potency [19] | Potency [17]

Oc1ccc2c3c1O[C@H]1[C@@H](O)C=C[C@H]4[C@H](C2)NCC[C@@]341
inactive: Potency [1] | Potency [2] | outcome [3] | Potency [4] | outcome [5] | Potency [6] | Potency [7] | outcome [8] | outcome [9] | Potency [10] | Potency [11] | Potency [12] | Potency [13] | Potency [14] | Potency [15] | Potency (Aromatase (Homo sapiens)) | Potency [19] | Potency [17] | Potency [18]

Cc1ccc(C)cc1
inactive: Potency (Aromatase (Homo sapiens))

C[C@@H]1[C@H](O)[C@@H](C)/C=C/C=C/CC/C=C/C=C/C=C/C=C/[C@H](O[C@H]2O[C@@H](C)[C@H](O)[C@@H](N)[C@H]2O)CC2O[C@](O)(C[C@@H](O)[C@H](O)CC[C@@H](O)C[C@@H](O)C[C@@H](O)CC(=O)O[C@H]1C)C[C@H](O)[C@H]2C(=O)O
inactive: Potency [1] | Potency [2] | Potency [4] | outcome [5] | Potency [6] | Potency [7] | outcome [8] | outcome [9] | Potency [10] | Potency [11] | Potency [12] | Potency [13] | Potency [14] | Potency [15] | Potency [16] | Potency (Aromatase (Homo sapiens)) | Potency [19] | Potency [17] | Potency [18]

CNC(=O)Oc1ccc2c(c1)[C@]1(C)CCN(C)[C@@H]1N2C
inactive: Potency (Aromatase (Homo sapiens))

CCCSc1cc(OC)c(CCN)cc1OC
inactive: Potency [1] | outcome [3] | Potency [4] | outcome [5] | Potency [6] | Potency [7] | outcome [8] | outcome [9] | Potency [10] | Potency [11] | Potency [12] | Potency [13] | Potency [14] | Potency [16] | Potency [18]
active: Potency (Aromatase (Homo sapiens)) 32.5 µM | Potency [17] 32.5 µM

Clc1ccc(C(Cn2ccnc2)OCc2csc3c(Cl)cccc23)c(Cl)c1 (stereo not drawn)
active: Potency (Aromatase (Homo sapiens)) 4.03 µM
inactive: Potency [2] | outcome [3] | Potency [4] | outcome [5] | Potency [6] | Potency [7] | outcome [8] | outcome [9] | Potency [10] | Potency [11] | Potency [13] | Potency [15] | Potency [16] | Potency [19] | Potency [17] | Potency [18]

COc1cc2c(cc1OC)[C@@H]1CC(=O)[C@@H](CC(C)C)CN1CC2
inactive: Potency (Aromatase (Homo sapiens))

CN[C@@]1(c2ccccc2Cl)CCCCC1=O
inactive: Potency [1] | Potency [2] | outcome [3] | Potency [4] | outcome [5] | Potency [6] | outcome [8] | Potency [10] | Potency [11] | Potency [12] | Potency [13] | Potency [14] | Potency [15] | Potency [16] | Potency (Aromatase (Homo sapiens)) | Potency [19] | Potency [17] | PLD induction [18] -4.46% [at 7.66 µM]

O=C(Cl)c1cccc(C(=O)Cl)c1
inactive: Potency (Aromatase (Homo sapiens))

C[C@]12CC[C@H]3[C@@H](CCC4=CC(=O)CC[C@@]43C)[C@@H]1CC[C@H]2O
inactive: Potency [1] | Potency [2] | outcome [3] | Potency [4] | outcome [5] | Potency [6] | Potency [7] | outcome [8] | outcome [9] | Potency [10] | Potency [11] | Potency [12] | Potency [13] | Potency [14] | Potency [15] | Potency [16] | Potency (Aromatase (Homo sapiens)) | Potency [19] | Potency [17]

C[N+](C)(C)CCCCCCCCCC[N+](C)(C)C
inactive: Potency (Aromatase (Homo sapiens))

O=c1c2ccccc2[se]n1-c1ccccc1
inactive: outcome [3] | Potency [4] | outcome [5] | Potency [6] | outcome [8] | outcome [9] | Potency [10] | Potency [11] | Potency [12] | Potency [13] | Potency [18]
active: Potency (Aromatase (Homo sapiens)) 29.8 µM | Potency [19] 26.6 µM

Reference: PubChem BioAssay (Tox21)
